# Screening results deposited in PubChem BioAssay by National Center for Advancing Translational Sciences (NCATS).
# Hits are enriched below; roughly 11% of the tested compounds scored in any of these assays.
# HCV inh: qHTS Assay for Inhibitors of Hepatitis C Virus (HCV); Huh7.5.1 HCVcc-Cre infection, luciferase reporter, 44 h; Potency, µM (top dose mostly 41.8 µM), inactives show at the top dose activity change, negative = inhibition, usual class: inhibitors; actives 3.4% (n = 340,000)
#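 Infectious HCVcc-Cre (~0.5 moi) was added to cells just after compound, with cells seeded 4 h earlier at 1,000 per well. Luciferase activity after 44 h culture reported infection; substrate was incubated 15 min at room temperature before reading.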
# AMA1-RON2 inh: qHTS for Inhibitors of AMA1-RON; Towards Development of Antimalarial Drug Lead: Primary Screen | Plasmodium falciparum AMA1 (3D7) - RON2 peptide interaction | actives 0.2% (n = 360,000) | AlphaScreen AMA1-biotinylated RON2 peptide binding | Potency, µM (highest dose often 58.2 µM), for inactives: top-dose activity change, negative = inhibition, hits mostly inhibitors | AID 720542, 2013;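 note: 0% = vehicle wells and -100% = peptide control; nearly all actives have a fitted effect of over 45% in size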
#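 AMA1 (3D7) with his tag at 25 nM final met compounds first, then biotinylated RON2 peptide at 25 nM; detection used donor plus acceptor beads, 10 µg/mL apiece, read by AlphaScreen after 30 min at room temperature.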
# Pf growth 48h: Primary qHTS for delayed death inhibitors of the malarial parasite plastid, 48 hour incubation. P. falciparum luciferase growth in erythrocytes, 48 h. Potency, µM (titrated, usually from 28.7 µM), without a hit: at the highest dose activity change, negative = inhibition, usual class: inhibitors. actives 5.9% (n = 310,000). AID 504832, 2011
#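 Firefly luciferase activity from engineered P. falciparum reports growth; inhibitors lower the luminescent signal. Cultures contained 2% hematocrit erythrocytes at 0.1% final parasitemia.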
# Pf growth 96h: Primary qHTS for delayed death inhibitors of the malarial parasite plastid, 96 hour incubation | actives 6.9% (n = 320,000) | P. falciparum luciferase reporter growth, 96 h | Potency, µM (series often up to 28.7 µM), inactives show at the highest dose activity change, negative = inhibition, most hits filed as inhibitors
#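 Readout is luminescence from an integrated firefly luciferase in P. falciparum. Red cells, 2% hematocrit and 0.05% parasitemia final, were cultured with compound through two parasite generations (96 hours) at 37 C, 5% CO2.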
# * = called active by the depositor; i = inactive; ? = inconclusive; / = not tested or not shown; [ ] = another dose, or the depositor's remark. Calls come from the whole dose curve; as a rule, active = well fitted curve in the direction sought with a large enough effect; inconclusive = small, poorly fitted or top-dose-only effect, or another doubt; inactive = no such curve, though single readings can be large; an effect the other way counts as inactive or inconclusive. Unless noted, % is set by controls: 0 for no effect and ±100 for the full control effect; potency is the fitted concentration of half-maximal effect.
SMILES,HCV inh,AMA1-RON2 inh,Pf growth 48h,Pf growth 96h
COC(=O)C(c1ccccc1Cl)N1CCc2sccc2C1 (stereo not given),/,/,?,10.7µM*
CC(CCc1ccccc1)NCC(O)COc1ccccc1 (stereo not given),?,-4.3%,5.22µM*,?
O=C(NCCc1ccccn1)c1ccc(OC2CCN(CCc3ccccc3)CC2)cc1,-19.4%,127.8%,44.5%,7.9%
O=C(NCCc1ccccc1Cl)C1CCC(=O)N(CC2CCCCC2)C1 (stereo not given),7.8%,-3.0%,-9.2%,13.1µM*
N#Cc1c2ccc(OCC(=O)NCc3ccco3)cc2n2ccccc12,?,-0.1%,?,?
COc1ccccc1CN(C)C(=O)c1cc(S(=O)(=O)N2CCCCCC2)ccc1OC,/,-8.3%,/,/
O=C1c2cccc3cccc(c23)C(=O)N1CCN1CCN(C(=S)Nc2ccccc2)CC1,?,-7.1%,42.0%,14.7µM*
Cn1nnc2cc(NC(=O)Nc3ccccc3F)ccc21,/,8.8%,/,/
Cc1cc2nc(N=C(N)N)nc(C)c2cc1C,?,-10.7%,?,0.0%
COc1ccc(C(=O)N2CCC(n3c(C)nc4cc(F)ccc43)CC2)cc1,-19.4%,-10.4%,-15.2%,-25.1%
CCCCCCCOC(=O)C[N+](C)(C)CCOC1CC2CCC1(C)C2(C)C (stereo not given),?,66.0%,1.85µM*,13.1µM*
CCOC(=O)c1c(-c2ccccc2)oc2ccc(OCC(O)CN(C)C)cc12 (stereo not given),14.1µM*,-18.0%,?,?
COc1ccc(N(CC(=O)Nc2ccc(S(=O)(=O)N3CCOCC3)cc2)S(=O)(=O)c2ccccc2)cc1,3.98µM*,-1.6%,10.4µM*,/
Cc1cc(C(=O)NCc2cc(C)n(C)n2)sc1-c1ccccc1,3.98µM*,0.9%,-7.4%,0.3%
COc1c(N2CCN(C(=S)Nc3ccc(F)cc3)C(C)C2)c(F)cc2c(=O)c(C(=O)O)cn(C3CC3)c12 (stereo not given),-10.7%,-8.1%,?,?
COc1ccc(-c2cnc(SCC(=O)Nc3cc(C)on3)n2Cc2ccco2)cc1,-23.2%,-28.7%,?,/
COC(=O)C1=CN(c2ccc(OC)cc2)C=C(C(=O)OC)C1c1cc(OC)c(OC)cc1OC,-13.7%,-2.3%,23.6%,4.15µM*
C#CCOCCOCCOCCNc1nc(N2CCOCC2)nc(N2CCN(C(=O)CCCCCCCCCCNC(=O)Cn3cc(CCCCCN)nn3)CC2)n1,18.6%,26.9%,3.7µM*,?
COc1ccccc1NC(=O)Cc1csc(NC(=S)Nc2ccccc2)n1,12.6µM*,42.1%,-7.4%,59.2%
COc1ccc(C(=O)NCC(c2cccnc2)N2CCN(c3ccccc3OC)CC2)cc1OC (stereo not given),?,2.9%,?,?
COc1cc(OC)nc(NC(=O)NS(=O)(=O)c2ccc(OC(F)(F)F)cc2)n1,12.8%,7.0%,?,204.7%
Cc1ccc(S(=O)(=O)N2CCCN(Cc3nc4ccccc4c(=O)[nH]3)CC2)cc1,8.8%,0.8%,?,-14.0%
CC1(C)Cc2nc(NC3CCCCC3)c(C#N)cc2CO1,-18.3%,-9.2%,9.28µM*,15.0%
O=C(NCCc1ccccc1)c1cc(-c2ccncc2)nc2ccc(S(=O)(=O)N3CCOCC3)cc12,?,-0.1%,-18.7%,-1.5%
Cc1nn(CC(=O)Nc2ccccc2C(F)(F)F)c(=O)c2cccn12,3.7%,-1.6%,?,?
SMILES,HCV inh,AMA1-RON2 inh,Pf growth 48h,Pf growth 96h
CCN(CC)CCN(Cc1cc2cc3c(cc2[nH]c1=O)OCO3)C(=S)NCC1CCCO1 (stereo not given),13.6%,7.9%,-10.9%,14.7µM*
COc1ccc2nc(C)cc(NCc3cccc(C(F)(F)F)c3)c2c1,10µM*,-10.7%,0.928µM*,?
O=C(c1ccco1)N1CCN(c2ccc([N+](=O)[O-])cn2)CC1,5.3%,8.9%,/,/
COc1cccc(C(=O)CSc2nccn2C)c1,-2.9%,-0.3%,76.7%,11.7µM*
Cc1ccc(Cn2c(SCc3cccnc3)nc3c2c(=O)n(C)c(=O)n3C)cc1,?,0.5%,1.2%,20.7%
S=C(NC1CCCC1)N1CCN(c2cccc(Cl)c2)CC1,12.6µM*,-2.7%,-4.5%,2.8%
O=C(CNc1ccc(Br)cc1)NC(=O)NC1CCCCC1,24.9%,1.3%,-19.1%,-28.4%
Cc1ccc2nc(N3CC(=O)Nc4ccccc43)nc(-c3ccccc3)c2c1,?,5.6%,-8.7%,9.28µM*
C[N+]1(C)C2CCC1CC(OC(=O)c1ccco1)C2 (stereo not given),10.2%,-6.7%,-17.6%,-16.0%
O=C(c1ccccn1)N1CCCC(N2CCN(c3cccc(C(F)(F)F)c3)CC2)C1 (stereo not given),1.0%,0.0%,?,-14.2%
Cc1ccc[n+](CC(=O)c2ccc(Cl)cc2)c1,1.9%,-22.5%,4.0%,0.828µM*
O=C(CCn1c(=O)c2cccn2c2ccc(F)cc21)NCCc1ccccc1,10µM*,-2.0%,-8.5%,3.3%
Fc1cccc(CN2CCN(c3nc4nonc4nc3NC3CC3)CC2)c1,-14.3%,-1.5%,-15.8%,6.6%
COC(=O)c1c(-c2c(Cl)cccc2Cl)noc1NC(=O)NN1CCCCC1,-9.2%,23.6%,0.329µM*,0.262µM*
CN(C)CC[C@@](O)(c1ccccc1)c1ccccc1Cl,/,/,?,10.7µM*
CC(=O)NC1=C(Nc2ccc(N(C)C)cc2)C(=O)c2ccccc2C1=O,?,-3.9%,?,?
CCN(C1CCCCC1)S(=O)(=O)c1ccc(S(=O)(=O)N2CCN(CCC#N)CC2)cc1,-6.6%,-4.4%,?,6.57µM*
CC(C)(C)c1ccc(C(=O)Nc2ccc(NC(=O)C(=O)O)cc2)o1,-5.5%,0.0%,4.9%,9.8%
C[C@@H](NC(=O)/C(C#N)=C/c1ccc(O)c(O)c1)c1ccccc1,?,18.1%,?,?
CC(=O)Nc1cccc(NC(=O)c2ccc(COc3ccccc3)cc2)c1,?,11.2%,58.9%,92.1%
COc1ccc(C(=O)/C=C/c2cc(OC)c(O)c(OC)c2)c(F)c1,12.6µM*,3.5%[11.6 µM],-6.6%,?
Oc1c(CN2CCN(c3ccccn3)CC2)cc(Cl)c2cccnc12,5.01µM*,?,2.33µM*,/
CC(=O)N1CCc2cc(S(=O)(=O)NCCC(=O)NCCc3ccc(Cl)cc3)ccc21,?,-3.1%,?,3.4%
CCOc1ccc(NC(=O)C23CC4CC(C2)CC(c2ccccc2)(C4)C3)cc1,?,5.2%,?,1.85µM*
COCC1CCN(C(=O)CC2C(=O)NCCN2Cc2cccc(Oc3ccccc3)c2)CC1 (stereo not given),10.8%,1.7%,14.7µM*,0.4%
COc1cc(/C=N\NC(=O)c2ccc(-c3ccccc3)cc2)cc(OC)c1OC(C)=O,?,49.8%,?,?
